Source: PubChem BioAssay AID602127 (Broad Institute, 2011)
Results with a measured potency or affinity are listed apart.

Target: Cyclin-dependent kinase 2 (Homo sapiens) (UniProt P24941)
Assay: CDK2 kinase inhibitors, off-target check, dose response, selectivity assay for Dyrk1A inhibitor project, biochemical, cherry-picked samples (AID 602127)
Settings: CDK2/cyclin A kinase, ADP-Glo luminescence, 60 min; series mostly up to 10 µM; activity change, negative = inhibition: at the top concentration;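 active = every repeat test judged active, meaning a falling signal with potency within twice the top valid dose; inconclusive = repeat tests disagree on the call; inactive = every repeat test inactive, including signal moving upward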

Activity change, negative = inhibition, inactive:
CN(Cc1nccs1)c1ncnc2ccc(-c3ccc4c(c3)OCO4)cc12 -3%
O=C(Nc1nc(-c2ccncc2)cs1)c1ccco1 1.59%
Cc1nc(CNc2ncnc3ccc(-c4ccoc4)cc23)cs1 1.03%
Cc1c(-c2ccnc(NCc3ccc(Cl)cc3)n2)sc(=O)n1C 2.58%
Clc1ccccc1-c1ccc2ncnc(NCc3ccc4c(c3)OCO4)c2c1 -0.839%
CN(C)S(=O)(=O)c1ccc(Cl)c(C(=O)Nc2cccc3ncccc23)c1 -12.6%
c1coc(CCNc2ncnc3ccc(-c4ccc5c(c4)OCO5)cc23)c1 2.36%
Clc1ccc(CNc2nccc(-c3ccc4c(c3)OCO4)n2)cc1Cl 2.91%
FC(F)(F)c1cccc(Nc2nccc(-c3ccc4c(c3)OCO4)n2)c1 7.47%
Cc1ccnc(NC(=O)c2cccc(S(=O)(=O)N3CCN(c4ccccc4)CC3)c2)c1 -4.96%
Cc1ccsc1CNc1ncnc2ccc(-c3ccc4c(c3)OCO4)cc12 -11.8%
CC(Nc1nc(-c2cccnc2)nc2ccccc12)c1ccc(F)cc1 (stereo unspecified) -15.5%
COc1cc(C(=O)Nc2cccc(-c3nncn3C)c2)cc(OC)c1OC -1.46%
Clc1ccc(CNc2ncncc2-c2ccc3c(c2)OCO3)cc1 -1.46%
c1nc(NCC2CCCO2)c2cc(-c3ccc4c(c3)OCO4)ccc2n1 (stereo unspecified) 9.32%
COc1cccc(Nc2ncnc3sc(C)cc23)c1 -4.69%
O=C(COc1ccccc1)Nc1cccc(-c2cn3cccnc3n2)c1 -14.9%
Brc1cc(Br)cc(CNc2nccc(-c3ccc4c(c3)OCO4)n2)c1 -3.23%
Cc1csc(CN(C)c2ncnc3ccc(-c4ccc5c(c4)OCO5)cc23)n1 2.04%
COCCNC(=O)c1ccc2c(c1)nc(C)n2-c1cccc(F)c1 1.17%
CCN1CCN(Cc2ccc(NC(=O)c3ccc(C)c(/C=C/c4cnc(Nc5cc(N6CCNCC6)nc(C)n5)cn4)c3)cc2C(F)(F)F)CC1 -2.61%
CC(=O)Nc1cccc(NC(=O)c2cc3ccccc3o2)c1 -13.7%
Clc1ccc(CNc2nccc(-c3ccc4c(c3)OCCO4)n2)cc1Cl 2.63%
NC(=O)c1c(NC(=O)c2ccc(N3C(=O)CCC3=O)cc2)sc2c1CCCC2 -15.9%
c1cncc(CNc2cc(-c3ccc4c(c3)OCO4)ncn2)c1 -0.949%
O=C(Nc1nc2c(s1)CCCC2)c1ccc(N2C(=O)CCC2=O)cc1 -13.2%
CC1Cc2ccccc2N1c1ncnc2nc[nH]c12 (stereo unspecified) -5.61%
CN(Cc1cccs1)c1ncnc2ccc(-c3ccc4c(c3)OCO4)cc12 -1.32%
N#CCSc1nc(Nc2ccc3c(c2)OCO3)c2ccccc2n1 -21.3%
Cc1cc(NCCCn2ccnc2)n2ncc(-c3ccc(Cl)cc3)c2n1 -12.4%
Cc1ccc(CNc2ncnc3ccc(-c4ccoc4C)cc23)o1 15.1%
